# Screens as filed in PubChem BioAssay.
# A selection: hits, their analogues and other compounds. The true share with any hit is near 3.3%.
# Anthrax LF inh2: inhibitors of Bacillus anthracis lethal factor protease | inhibition, % at 10 µM | 0.12% of 360,000 active | AID 588501 | multiplex microsphere protease cleavage assay, LF; also: plate controls were buffer without enzyme for full effect and enzyme alone for no effect
# BoNT A protease: blocks Botulinum neurotoxin A light chain protease; AID 588499; 0.17% of 360,000 active; inhibition, % at 10 µM; multiplex microsphere protease substrate cleavage, flow cytometry; also: plate controls were buffer without enzyme for full effect and enzyme alone for no effect
# Autofluor counter: compound fluorescence in toxin protease inhibitor counterscreen. compound autofluorescence counterscreen, microsphere flow cytometry; stronger effect = higher value. fluorescence intensity (concentration not given with the values). 3.1% of 360,000 active; in the data active = fluorescence intensity above about 16000; inconclusive = no clear call, values can overlap the other calls
# MazF activator: activators of E. coli MazEF toxin-antitoxin RNase | P0AE70 | FAM/BHQ RNA-DNA oligo cleavage fluorescence, 5 h | activation, % at 20 µM | 0.32% of 350,000 active; in the data active = activation above about 50%
# Target sequence (P0AE70 whole entry, looked up): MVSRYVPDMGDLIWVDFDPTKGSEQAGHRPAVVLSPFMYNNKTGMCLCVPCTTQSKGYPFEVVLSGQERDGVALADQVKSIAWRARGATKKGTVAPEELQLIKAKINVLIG
# PriA SSB inh: blocks PriA binding to SSB C-terminal tail; inhibition, % at 33 µM; AlphaScreen SSBct-PriA binding, biotinylated peptide; 0.6% of 430,000 active; in the data active = inhibition mostly above about 37%, no sharp cut-off; inactive = mostly below about 20%;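 also: plate controls were negative control peptide for no effect and reference peptide for full effect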
# BoNT-F LC inh: BoNT F light chain protease inhibition. Multiplex microsphere protease cleavage assay, flow cytometry. inhibition, % at 10 µM. 0.22% of 360,000 active. AID 588497; in the data active = inhibition above about 35%, passing the limit was not always enough; inconclusive = no clear call, values can overlap the other calls; also: plate controls were buffer without enzyme for full effect and enzyme alone for no effect
# * hit, by the source's call; ? = inconclusive; / = no result shown. Rule as the data show it, unless noted: active = inhibition above about 30%; inconclusive = no clear call, values can overlap the other calls; inactive = below that.
SMILES,Anthrax LF inh2,BoNT A protease,Autofluor counter,MazF activator,PriA SSB inh,BoNT-F LC inh
O=C(NCc1ccco1)c1ccccc1NS(=O)(=O)c1ccc(Br)s1,-4,0,22236*,2,-12,0
CCN(CC)c1ccc(C=NNc2nc3ccccc3[nH]2)c(O)c1,/,/,/,/,92,/
COc1ccc(C(=O)Nc2ccccn2)cc1S(=O)(=O)N1CCOCC1,-2,1,5890,5,10,8
Cc1ccc(O)c(NC(=S)NC(=O)c2ccccc2Cl)c1,2,3,4657,-4,13,38*
COC(=O)c1ccc(OC(=O)CN2C(=O)c3ccccc3C2=O)cc1,38*,-6,3709,-3,-13,?
CCOc1ccc(-c2nnc(SCC(=O)N(CC)CC)n2N)cc1,1,-4,21180*,-1,-6,-5
COc1cc(CNn2nnnc2N)cc(Br)c1OCc1c(Cl)cccc1Cl,-1,?,23392*,-4,11,-6
O=C(Nc1ccc(N2CCCCC2)cc1)c1ccc2c(c1)OCCO2,-3,?,23082*,-8,-13,-2
COc1ccc(-c2nnc(NC(=O)CN3C(=O)c4ccccc4C3=O)o2)c(OC)c1,/,/,/,/,-3,/
Fc1ccccc1Nc1ncnc2c1nnn2Cc1ccccc1,1,-2,3623,-4,-6,4
C=CCn1c(N)c(C(=O)N2CCN(C)CC2)sc1=S,-7,2,22789*,3,-19,0
CCc1nnc(NC(=O)c2ccccc2Cl)s1,/,/,/,/,-4,/
COc1ccc(-n2cnc3cc(NCc4ccccn4)ccc32)cc1,-3,2,18683*,-1,32,-6
Cc1ccc(C(=O)CC2SC(=N)NC2=O)cc1 (configuration not stated),/,/,/,/,5,/
Cc1ccc(-c2ccc(CCC(=O)O)n2CC2CCCO2)cc1 (configuration not stated),1,?,22736*,-4,8,-4
Cn1c(CNc2ccc(O)cc2)nc2ccccc21,-11,-4,3241,105*,-6,-6
CC(=O)N1CCC(Cn2cnc3cc(C)c(C)cc32)CC1,/,/,/,/,1,/
O=C(CCc1cccc(Cl)c1)NCC1CCN(C(=O)c2ccoc2)CC1,/,/,/,/,-6,/
Cc1noc(CNS(=O)(=O)c2ccc3c(c2)CCCC3)n1,/,/,/,/,-2,/
CN1C=CC=C/C1=C1\SC(=S)N(c2ccccc2)C1=O,-4,0,3391,1,9,-2
COc1ncc(NC(=O)Nc2ccccc2Cl)cn1,/,/,/,/,-19,/
Cc1ccc(S(=O)(=O)NCCCCCC(=O)N(C)C)cc1,-3,1,19200*,9,-14,2
C[C@@H](CC(=O)Nc1ccc(Oc2ccccc2)cc1)CC1=NS(=O)(=O)c2ccccc2N1,/,/,/,/,-1,/
O=C(C[C@@H]1C/C=C/CCC(=O)OC[C@@H]2CCCN2C1=O)NCCO,/,/,/,/,-4,/
CC12CN3CC(C)(CN(C1)C3c1ccc(Br)cc1)C2 (configuration not stated),0,1,22475*,-1,-8,2
SMILES,Anthrax LF inh2,BoNT A protease,Autofluor counter,MazF activator,PriA SSB inh,BoNT-F LC inh
CN(C[C@H]1CCCO1)S(=O)(=O)c1ccc(C(=O)Nc2ccc(-c3nc4ccccc4o3)cc2)cc1,/,/,/,/,-19,/
O=C(CSc1nnc2ccc3ccccc3n12)Nc1cccc(C(F)(F)F)c1,/,/,/,/,-1,/
COCCn1c(=S)[nH]c2cc(C(=O)NC3CCCCCC3)ccc2c1=O,2,0,3556,-5,/,1
CCCc1nc2oc3c(NCCOCCO)ncnc3c2c2c1COC(C)(C)C2,-4,4,7131,10,6,10
S=c1[nH]nc(C2CCCCC2)n1/N=C/C=C/c1ccccc1,0,?,22815*,11,/,-3
CCOC(=O)N1CCN(C(=O)c2ccccc2N(C)S(C)(=O)=O)CC1,-4,-2,16798*,1,-1,-4
Nc1cc(=O)[nH]c(SCC(=O)Nc2ccccc2)n1,/,/,/,/,-7,/
COc1ccc(CC(=O)NC2CCN(Cc3nnnn3C(C)(C)C)CC2)cc1OC,-3,?,20961*,0,-7,-6
CC(C)C(c1nnnn1C1CCCC1)N1CCCc2ccccc21 (configuration not stated),-2,-3,24060*,1,-4,-2
CC(C)CCNC(=O)CSc1nc2ccccc2c(=O)[nH]1,-4,-3,17172*,7,-3,-6
CCc1nc2n(n1)C(=O)C([C@@H](c1cccc(C(F)(F)F)c1)N1CCC(O)CC1)S2 (some centres not stated),/,/,/,/,-23,/
COc1cc2cc(CN(CCO)C(=O)c3cccs3)c(=O)[nH]c2cc1OC,0,-1,8304,7,-14,-2
O=C(CN1CCSCC1)NN=Cc1ccccc1F,/,/,/,/,-3,/
CC1CC(=O)c2cnc(N)nc2C1 (configuration not stated),-11,-2,22837*,3,13,-4
CSc1ccc(C(=S)N2CCN(Cc3ccccc3)CC2)cc1,-17,7,19865*,2,1,13
O=C(O)CN1C(=O)/C(=C\c2cc([N+](=O)[O-])ccc2OCc2ccccc2Cl)SC1=S,32*,3,3527,8,-2,20
COc1ccc(CCNCCC(c2ccccc2)c2ccccc2)cc1OC,-4,0,3490,10,/,-15
O=[N+]([O-])c1ccc(-c2cnc(SCc3ccccc3Cl)[nH]2)cc1,2,1,3710,13,39*,0
OCCN1CCN(C(=S)c2ccc(Cl)cc2)CC1,-1,0,2092,9,-2,-2
O=C(CSc1ncnc2c1oc1ccccc12)Nc1cccc(Cl)c1,1,-7,21833*,15,-12,-7
Cc1cc(NC(=O)COC(=O)c2c(C)nn(Cc3ccccc3Cl)c2Cl)no1,-7,-3,24183*,7,-4,-4
O=C(Nc1ccc(F)cc1F)c1cc(-c2ccco2)on1,-1,?,23169*,-3,-11,0
Cc1cccc(OCc2nc(-c3nonc3N)no2)c1C,-1,?,22795*,0,-9,-3
CCN1CCCC1CNC(=O)COc1cc(=O)n(C)c2ccccc12 (configuration not stated),0,1,23013*,4,-7,0
O=C1CSc2ccccc2N1Cc1ccccc1F,2,-2,24057*,-5,-23,-3
